Results published in PubChem BioAssay (NCI).
The panel holds about 83,000 compounds, 20% with a hit somewhere; the sample as a whole holds those more often.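 Step 1: grow cells in 96-well plates. Step 2: add test compound at a single concentration. Step 3: incubate 48 h. Step 4: record percent growth.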 Unmarked numbers belong to inactive results. Active and inactive are the calls of the source. The calls were made as follows: active = growth percent below 10; inactive = the rest.

system: HL-60(TB) leukemia; test: NCI-60 one-dose screen, 48 h (100 = growth as untreated, 0 = no growth, -100 = all killed); details: 10 µM unless noted

SMILES	growth
COc1cc(C2C3=C(COC3=O)Nc3c2ccc2c3CCCC2)cc2c1OCO2 (stereo unspecified)	-6.76% (active)
Cc1c(C)c2c(c(C)c1NC(=O)CCCCCCC(=O)O)CCC(C)(CCCC(C)CCCC(C)CCCC(C)C)O2 (stereo unspecified)	75.1%
N#CC(C#N)C(C#N)C#N	98.6%
C=C1C(=O)O[C@H]2[C@H]1CC/C(COC(=O)NCc1ccc(Cn3c(=O)sn(-c4ccc(OC)cc4)c3=O)cc1)=C\CC[C@@]1(C)O[C@@H]21	-18% (active)
O=C(Nc1cccc(-n2cc(-c3ccncc3)c(-c3cc(O)cc(Cl)c3)n2)c1)c1cc(C(F)(F)F)cc(C(F)(F)F)c1	21.4%
C=C(C)[C@@H]1CC[C@]2(C(N)=O)CC[C@]3(C)[C@H](CC[C@@H]4[C@@]5(C)CC[C@H](O)C(C)(C)[C@@H]5CC[C@]43C)[C@@H]12	1.17% [100 µM] (active)
COc1cccc2c1C(=O)c1c(O)c3c(c(O)c1C2=O)C[C@@](O)(/C(C)=N/NC(=O)c1ccc(Cl)cc1)C[C@@H]3OC1CC(N)C(O)C(C)O1 (stereo partly specified)	-53.4% (active)
CCCCCCNC(=O)Oc1ccc(/C(=C(\C)c2ccc(Cl)cc2)c2ccc(OCCN(CC)CC)cc2)cc1	44.3%
CCOc1ccc(-c2cc(C3(S(=O)(=O)c4ccc(C)cc4)CC=CC3)on2)cc1	75.1%
CC1Cc2c(Cl)ncnc2N(C)c2ccc(Cl)cc21 (stereo unspecified)	13.3%
Clc1ccc(Nc2nc(Nc3ccc(Cl)cc3)nc(Nc3ccc(-c4cc(-c5cccc(Cl)c5)on4)cc3)n2)cc1	-50% (active)
